Bioassay records from PubChem BioAssay.
SARS PLP yeast = inhibitors of SARS-CoV papain-like protease in yeast. S. cerevisiae expressing SARS-CoV PLpro, growth rescue. Potency, µM (series often up to 32.9 µM), without a hit: at the top dose activity, positive = growth rescue, hits mostly activators. 0.19% of 330,000 active; calls by dose curve; note: 0% is about no effect; nearly all actives have a fitted effect of over 55% in size
Pf growth 96h = inhibits malaria parasite growth, 96 h; P. falciparum luciferase reporter growth, 96 h; Potency, µM (top dose mostly 28.7 µM), without a hit: at the highest dose activity change, negative = inhibition, usual class: inhibitors; 6.9% of 320,000 active; AID 504834; note: % is set by controls: 0 for no effect and ±100 for the full control effect
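Plates of compound plus infected erythrocytes (2% hematocrit, 0.05% parasitemia final) incubate 96 hours, 37 C, 5% CO2. Detection reagent added; reduced luminescence from the parasites' luciferase reporter flags inhibition.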
AMA1 RON2 block = inhibitors of Plasmodium falciparum AMA1-RON2 interaction; AlphaScreen AMA1-biotinylated RON2 peptide binding; Potency, µM (titrated, usually from 58.2 µM), inactives show at the top dose activity change, negative = inhibition, most hits filed as inhibitors; 0.2% of 360,000 active;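 note: 0% = vehicle wells and -100% = peptide control; nearly all actives have a fitted effect of over 45% in size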
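AMA1 (3D7) with his tag at 25 nM final met compounds first, then biotinylated RON2 peptide at 25 nM; detection used donor plus acceptor beads, 10 µg/mL apiece, read by AlphaScreen after 30 min at room temperature.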
Pf growth 48h = P. falciparum growth inhibition at 48 hours (one generation); 5.9% of 310,000 active; Potency, µM (doses to about 28.7 µM), for the others: at the top dose activity change, negative = inhibition, hits mostly inhibitors; P. falciparum luciferase growth in erythrocytes, 48 h; note: % is set by controls: 0 for no effect and ±100 for the full control effect
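Luminescence readout; reporter = integrated firefly luciferase in P. falciparum. RBC culture at 2% hematocrit, 0.1% parasitemia final, 37 C/5% CO2; decreased signal taken as growth inhibition.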
Numbers without * were called inactive; ! = repeats disagree; [ ] = another dose, or the depositor's remark. Rows were chosen to be rich in hits. Some 9.4% of all compounds tested hit in one or more screens of this group. Unless noted, calls come from the whole dose curve; as a rule, active = well fitted curve in the direction sought with a large enough effect; inconclusive = small, poorly fitted or top-dose-only effect, or another doubt; inactive = no such curve, though single readings can be large; an effect the other way counts as inactive or inconclusive. Potency is the fitted concentration of half-maximal effect.

For CCOc1ccc(NS(=O)(=O)c2cc(OCC(N)=O)c(C)cc2Cl)cc1 the results were SARS PLP yeast -10%, Pf growth 96h 3.7µM*, AMA1 RON2 block -10% and Pf growth 48h 1.5µM*.
`COC(=O)/C(=C\C(=O)c1ccc([N+](=O)[O-])cc1)Nc1ccc(OC)cc1` gave SARS PLP yeast 0%, Pf growth 96h 27%, AMA1 RON2 block inconclusive and Pf growth 48h 27%.
`CCOC(=O)[C@]12Cc3c(cc(OC)c(OC)c3OC)[C@H]1N(C(C)C)C(=O)c1ccccc12` gave AMA1 RON2 block -2%.
O=C1C(C=NCCCN2CCCC2=O)=C(O)c2ccccc21 was read as SARS PLP yeast 8%, Pf growth 96h 13µM*, AMA1 RON2 block 0% and Pf growth 48h 143%.
CCOc1cc2[nH]c(=S)n(CCCOC)c(=O)c2cc1OCC was read as SARS PLP yeast -1%, Pf growth 96h 6.6µM*, AMA1 RON2 block 84% and Pf growth 48h -8%.
Screening Cc1ccc(NC(=O)CN(C)S(=O)(=O)c2cccc3cccnc23)cc1C returned SARS PLP yeast -3%, Pf growth 96h 13µM*, AMA1 RON2 block -9% and Pf growth 48h 15%.
O=P(c1ccccc1)(c1ccccc1)c1cc(Br)cc(Br)c1OCCO was read as SARS PLP yeast 1%, Pf growth 96h inconclusive, AMA1 RON2 block 4% and Pf growth 48h -31%[0.00184 µM].
`CC1CCN(C(=O)c2[nH]cnc2C(=O)N[C@@H](Cc2ccccc2)C(=O)OC(C)(C)C)CC1` gave SARS PLP yeast 6%, Pf growth 96h 51%, AMA1 RON2 block 105% and Pf growth 48h 15%.
CCOC(=O)c1sc2nc(-c3ccccc3)ccc2c1N was read as SARS PLP yeast -21%, Pf growth 96h -1%, AMA1 RON2 block 0% and Pf growth 48h 85%.
Screening COc1cccc(NC(=O)C(Sc2nnc(Nc3ccccc3C)s2)c2ccccc2)c1 (stereo not given) returned SARS PLP yeast 16%, Pf growth 96h 6.6µM*, AMA1 RON2 block -7%[11.6 µM] and Pf growth 48h inconclusive.
For COc1ccc(CNC(=O)C(c2ccc(C)o2)N(C(=O)c2snc(C(N)=O)c2N)c2ccccc2OC)cc1 (stereo not given) the results were SARS PLP yeast 1%, Pf growth 96h 60%, AMA1 RON2 block -14% and Pf growth 48h inconclusive.
For CC(=O)Nc1cc(C(F)(F)F)ccc1Oc1cccc(Br)c1 the results were SARS PLP yeast -21%, Pf growth 96h inconclusive, AMA1 RON2 block 14% and Pf growth 48h inconclusive.
For Cc1cccc(N(CC(O)CON=C2c3ccccc3-c3ccccc32)S(C)(=O)=O)c1 (stereo not given) the results were SARS PLP yeast -22%, Pf growth 96h 13µM* and AMA1 RON2 block -7%.
Screening COC(=O)c1cc(-c2ccc(S(=O)(=O)N3CCCC3)cc2)c(C(F)(F)F)s1 returned SARS PLP yeast -2%, Pf growth 96h inconclusive, AMA1 RON2 block -4% and Pf growth 48h inconclusive.
Screening CCOC(=O)c1ccc[n+](CC(=O)c2ccc(OC)cc2)c1 returned SARS PLP yeast 4%, Pf growth 96h 11%, AMA1 RON2 block -10% and Pf growth 48h -5%.
Screening COc1cccc(NS(=O)(=O)c2ccc3c(c2)C2C=CCC2C(c2ccc(C(=O)O)cc2)N3)c1 (stereo not given) returned SARS PLP yeast 14%, Pf growth 96h 12%, AMA1 RON2 block inconclusive and Pf growth 48h -13%.
For Cc1nonc1OCC(C)(COc1nonc1C)NC(=O)c1ccc(Cl)cc1 the results were SARS PLP yeast 23%, Pf growth 96h 4.7µM*, AMA1 RON2 block 1% and Pf growth 48h 8.3µM*.
Screening Cc1ccc(C(=O)CSC2=C(C#N)C(c3ccco3)C3=C(CCCC3=O)N2)cc1 (stereo not given) returned SARS PLP yeast -2%, Pf growth 96h -24%, AMA1 RON2 block -19% and Pf growth 48h inconclusive.
O=C(CSc1nc2c(c(=O)n1-c1ccc(Cl)cc1)SCC2)NCc1ccco1 was read as Pf growth 96h inconclusive, AMA1 RON2 block -6% and Pf growth 48h inconclusive.
Cc1ccc(NC(=O)CN(C)S(=O)(=O)c2cccc3cccnc23)cc1F was read as SARS PLP yeast 10%, Pf growth 96h inconclusive, AMA1 RON2 block 0% and Pf growth 48h inconclusive.
Screening Cc1ccc(-c2c(C(=O)N/N=C/c3ccc(OC(C)C)cc3)nnn2-c2nonc2N)cc1 returned SARS PLP yeast 4%, Pf growth 96h inconclusive, AMA1 RON2 block 17% and Pf growth 48h 10µM*.
Screening CCN1c2ccccc2-c2nc3ccccc3n2C1c1cccnc1 (stereo not given) returned SARS PLP yeast -4%, Pf growth 96h -2%[5.75 µM], AMA1 RON2 block -2% and Pf growth 48h 9.3µM*.
Screening O=C(CSc1nc2ccccc2s1)N1CCCCC1 returned SARS PLP yeast -17%, AMA1 RON2 block 4% and Pf growth 48h 129%.
For COc1ccc(CN2CCC(CO)(Cc3ccccc3C(F)(F)F)CC2)c(F)c1 the results were SARS PLP yeast 0%, Pf growth 96h inconclusive, AMA1 RON2 block 2% and Pf growth 48h 4.7µM*.
For COC(=O)c1c(CSc2ccc(Cl)cc2)noc1C(=O)NCc1ccco1 the results were SARS PLP yeast 2%, Pf growth 96h -1%, AMA1 RON2 block -16% and Pf growth 48h 6%.
For COc1ccc(C2C(C(=O)c3ccccc3)=C(C)Nc3nc4ccccc4n32)cc1OC (stereo not given) the results were SARS PLP yeast 4%, Pf growth 96h 3.3µM*, AMA1 RON2 block -2% and Pf growth 48h -21%.
Screening CS(=O)(=O)c1ccc(-c2nnn(CC(=O)N3CCCCC3)n2)cc1 returned SARS PLP yeast 2%, Pf growth 96h 12µM*, AMA1 RON2 block 8% and Pf growth 48h 2%.
Screening Cc1cccc(NC(=S)NCC(c2cccnc2)N2CCOCC2)c1 (stereo not given) returned SARS PLP yeast 5%, Pf growth 96h 28%, AMA1 RON2 block 20%[2.32 µM] and Pf growth 48h -6%.
Screening CCC(C)(C)NS(=O)(=O)c1cc(CN2C(=O)c3cccnc3C2=O)ccc1OC returned SARS PLP yeast 0%, Pf growth 96h 8%, AMA1 RON2 block 7% and Pf growth 48h 14%.
For CC1CCCCN1S(=O)(=O)c1ccc(NC(=O)c2ccco2)cc1 (stereo not given) the results were SARS PLP yeast 8%, Pf growth 96h 13µM* and AMA1 RON2 block 5%.
Screening CCCNC(=O)c1c(CSc2ccccc2)noc1C(=O)NCc1ccccc1 returned SARS PLP yeast -1%, Pf growth 96h 15µM*, AMA1 RON2 block 21% and Pf growth 48h inconclusive.
Screening CCOc1ccc(Nc2oc(-c3ccco3)nc2C#N)cc1 returned SARS PLP yeast -10%, Pf growth 96h inconclusive, AMA1 RON2 block -3% and Pf growth 48h -15%.
`COC(=O)c1ccccc1NC(=S)N(C)C` gave SARS PLP yeast 1%, Pf growth 96h -8%, AMA1 RON2 block 1% and Pf growth 48h 24%.
Cc1nn(-c2ccccc2)c2c1C(c1cccnc1)N1C=C(S(=O)(=O)N3CCCCC3)C=CC1=N2 (stereo not given) was read as SARS PLP yeast -8%, Pf growth 96h 53%, AMA1 RON2 block -8% and Pf growth 48h 1.9µM*.
Cc1ccc(S(=O)(=O)N2CCN(C(=O)CCc3nc4ccccc4c(=O)[nH]3)CC2)c(C)c1 was read as SARS PLP yeast -2%, Pf growth 96h 12µM*, AMA1 RON2 block 10% and Pf growth 48h inconclusive.
